This is a sample that favours compounds with a hit; in the whole collection about 3.6% have one here.
FUS suppressor = rescues growth of FUS-expressing yeast. Potency, µM (titrated, usually from 76.6 µM), most hits filed as activators. hit rate 0.24% among 390,000. S. cerevisiae FUS-expressing, growth rescue, OD600, 24 h. AID 1347120;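 note: plate controls were DMSO vehicle for no effect and reference control for full effect; nearly all actives have a fitted effect of over 55% in size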
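Toxicity suppression screen in FUS-yeast. Cells induced with 2% galactose, starting OD 0.005, treated 24hr at 30C with compounds at multiple final concentrations; growth by OD600.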
Mm-Cpn inhibitor = M. maripaludis TRiC chaperonin inhibition | Potency, µM (doses to about 76.9 µM), without a hit: at the highest dose activity, negative = inhibition, hits mostly inhibitors | hit rate 0.031% among 330,000 | purified Mm-Cpn ATPase, ADP Transcreener TR-FRET; note: % is set by controls: 0 for no effect and ±100 for the full control effect; nearly all actives have a fitted effect of over 80% in size
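ATPase read-out: TR-FRET ADP immunoassay (anti-ADP Eu cryptate vs ADP-d2), ex 320 nm, em 590/665 nm; signal drops as ADP forms. Enzyme 25 nM, ATP 10 uM, 30 min at 37°C after 10 min compound preincubation.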
aSyn rescue = rescues yeast growth from alpha-synuclein toxicity | Yeast expressing alpha-synuclein, growth rescue, BacTiter-Glo, 24 h | Potency, µM (series often up to 46.1 µM), for the others: top-dose growth rescue (activation), most hits filed as activators | hit rate 0.14% among 370,000 | AID 652106; note: % of control where 0% means no effect; nearly all actives have a fitted effect of over 65% in size
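Readout is rescue of growth in alpha-synuclein-expressing yeast, so inhibitors of toxicity appear as activators. Growth after 24 hr at 30 deg C in galactose medium is quantified by luminescence.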
TDP-43 yeast inh = TDP-43 toxicity inhibition in yeast; TDP-43 expressing yeast growth rescue, BacTiter-Glo, 24 h; Potency, µM (doses to about 46.1 µM), for the others: at the top dose growth rescue (activation), actives largely listed as activators; hit rate 1.8% among 410,000; AID 652104; note: % of control where 0% means no effect; nearly all actives have a fitted effect of over 50% in size
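In this qHTS, compounds that restore growth of yeast expressing TDP-43 appear as activators. Cells (OD600=0.02, galactose medium, raffinose-pregrown) are incubated with compound 24 hr at 30 deg C and growth is quantified by BacTiter-Glo.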
Abeta yeast res = compounds reversing amyloid beta toxicity in yeast | yeast expressing A-beta42, growth rescue, OD600, 48 h; response scale: 0% DMSO, 100% iron-clioquinol control | Potency, µM (doses to about 46.1 µM), hits mostly activators | hit rate 0.063% among 410,000 | AID 1347071; note: nearly all actives have a fitted effect of over 55% in size
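Growth rescue measured by 600 nm absorbance after 48 h yeast culture at 30 C with compound. Values normalized between DMSO and an equimolar ferric chloride plus clioquinol control.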
ClpP mod = qHTS Assay for Activators of ClpP. ATP-dependent Clp protease proteolytic subunit (Bacillus subtilis (strain 168)), P80244. purified B. subtilis ClpP, FRET peptide cleavage, 20 min. Potency, µM (series often up to 57.5 µM), for the others: top-dose activity change, negative = active. hit rate 1.9% among 340,000. AID 651965, 2013; active = well fitted falling curve with a large enough effect; inconclusive = small, poorly fitted or top-dose-only effect; inactive = no such curve, though single readings can be large or run the other way; note: the source files actives as falling curves though it sought activators and does not explain the sign; nearly all actives have a fitted effect of over 65% in size
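Buffer: 100 mM Tris/HCl pH8, 100 mM KCl, 0.05% low protease BSA, 2.5% glycerol, 0.01% Tween-20. ClpP 10 microg/mL final; 20 min RT; delta FRET normalized to ADEP and DMSO controls.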
The depositor's hits bear a star. Unless noted, calls come from the whole dose curve; as a rule, active = well fitted curve in the direction sought with a large enough effect; inconclusive = small, poorly fitted or top-dose-only effect, or another doubt; inactive = no such curve, though single readings can be large; an effect the other way counts as inactive or inconclusive. Potency is the fitted concentration of half-maximal effect.

Results for O=C1OCCC1Sc1nnc(-c2ccc(F)cc2)n1Cc1ccccc1 (centres undefined) ?
Mm-Cpn inhibitor: 1%; aSyn rescue: 0%; TDP-43 yeast inh: 1%; Abeta yeast res: inactive; ClpP mod: 25µM*

Results for O=C(CSc1c2c(nc3ccc(Cl)cc13)CCCC2)N1CCN(C(=O)c2ccco2)CC1 ?
FUS suppressor: inactive; aSyn rescue: 3%; TDP-43 yeast inh: 6%; Abeta yeast res: inactive; ClpP mod: 0%

How did Cc1ccc(/C=C/c2onc(C)c2S(=O)(=O)N2CCC(C(=O)Nc3ccc(OC(F)(F)F)cc3)CC2)cc1 do in these assays?
FUS suppressor: inactive; TDP-43 yeast inh: 5%; Abeta yeast res: inactive; ClpP mod: -29%

Results for CC(C(=O)NCc1ccc2c(c1)OCO2)N1c2cccc3cccc(c23)S1(=O)=O (centres undefined) ?
FUS suppressor: inactive; Mm-Cpn inhibitor: -3%; aSyn rescue: 0%; TDP-43 yeast inh: 13µM*; Abeta yeast res: inactive; ClpP mod: -9%

What do the screens show for `O=C(c1ccc(=O)oc1)N1CCOCC1`?
Mm-Cpn inhibitor: -1%; aSyn rescue: -15%; TDP-43 yeast inh: -2%; Abeta yeast res: inactive; ClpP mod: 32µM*

Results for COC(=O)C1CCN(C(=O)COC(=O)Cc2c[nH]c3ccccc23)CC1 ?
FUS suppressor: inactive; Mm-Cpn inhibitor: 1%; aSyn rescue: 3%; TDP-43 yeast inh: 8%; Abeta yeast res: inactive; ClpP mod: 32µM*

Results for CCOC(=O)C[C@H]1c2cc(F)ccc2S(=O)(=O)N1Cc1cc(OC)c(OC)c(OC)c1 ?
ClpP mod: 2%

How did CC(=O)Nc1nc(COc2ccc3ccccc3c2)cs1 do in these assays?
FUS suppressor: inactive; Mm-Cpn inhibitor: -20%; TDP-43 yeast inh: 7.1µM*; Abeta yeast res: inactive; ClpP mod: 1%

Results for S=C(Nc1ccccc1)Nc1nccs1 ?
FUS suppressor: inactive; Mm-Cpn inhibitor: 4%; aSyn rescue: -25%; TDP-43 yeast inh: 13µM*; Abeta yeast res: inconclusive; ClpP mod: 1%

Results for CCOC(=O)c1cccc(NC(=O)Cn2c(=O)c3cccn3c3ccccc32)c1 ?
FUS suppressor: inactive; TDP-43 yeast inh: -14%; Abeta yeast res: inactive; ClpP mod: 4%

How did CCCCCCCOc1ccc(-c2ccc(C#N)cn2)cc1 do in these assays?
FUS suppressor: inactive; Mm-Cpn inhibitor: -2%; aSyn rescue: -13%; TDP-43 yeast inh: 9%; Abeta yeast res: inactive; ClpP mod: -3%

Results for Cc1nn(C(C)(C)C)c(OC(=O)C2CCCC2)c1S(=O)(=O)c1ccccc1 ?
FUS suppressor: inactive; Mm-Cpn inhibitor: 1%; aSyn rescue: -5%; TDP-43 yeast inh: -5%; Abeta yeast res: inconclusive; ClpP mod: 11µM*

What do the screens show for `CN(C)c1ccc(/C=C/c2ccnc3ccccc23)cc1N`?
aSyn rescue: -2%; ClpP mod: -25%

How did COc1ccc(C2NC(=O)N(C)C3=C2C(=O)N(c2ccccc2)C3)cc1 (centres undefined) do in these assays?
FUS suppressor: inactive; aSyn rescue: -4%; TDP-43 yeast inh: 8%; Abeta yeast res: inactive; ClpP mod: -17%

Results for Cc1ccc2c(c1)c(=O)c(C(=O)c1ccc3c(c1)OCO3)cn2Cc1cccc(F)c1 ?
FUS suppressor: inconclusive; TDP-43 yeast inh: inconclusive; Abeta yeast res: inactive; ClpP mod: 1%

What do the screens show for `COc1cc2ccccc2cc1C(=O)N1CCN(c2nc3c(F)cccc3s2)CC1`?
FUS suppressor: inactive; TDP-43 yeast inh: 11µM*; Abeta yeast res: inactive; ClpP mod: -5%

Results for Cc1nc2ccn(Cc3ccco3)c(=O)c2cc1C(=O)NCc1ccc(F)cc1 ?
FUS suppressor: inactive; TDP-43 yeast inh: 5%; Abeta yeast res: inactive; ClpP mod: 4%

What do the screens show for `C=C[C@@H]1c2cc(C)ccc2N(S(=O)(=O)c2ccc(C)cc2)[C@H](c2ccc(C(=O)OC)cc2)C1(C#N)C#N`?
ClpP mod: -3%

Results for CCOC(=O)c1c(C)[nH]c(C)c1S(=O)(=O)N1CCC(C(=O)NCc2ccc(N(C)C)cc2)CC1 ?
FUS suppressor: inactive; TDP-43 yeast inh: 24%; Abeta yeast res: inactive; ClpP mod: -3%

What do the screens show for `O=C1NC(c2ccccc2Cl)Nc2ccccc21` (centres undefined)?
FUS suppressor: inactive; Mm-Cpn inhibitor: 1%; aSyn rescue: -1%; TDP-43 yeast inh: 15%; Abeta yeast res: inactive; ClpP mod: 25µM*

What do the screens show for `CCOC(=O)C1(Cc2ccccc2)CCN(Cc2cccn2-c2nccs2)CC1`?
Mm-Cpn inhibitor: 0%; aSyn rescue: -2%; TDP-43 yeast inh: -27%; Abeta yeast res: inactive; ClpP mod: 4.5µM*

How did O=C(CCCn1c(=O)c2cccn2c2ccc(F)cc21)NCCc1ccccc1 do in these assays?
FUS suppressor: inactive; TDP-43 yeast inh: 6%; Abeta yeast res: inactive; ClpP mod: -16%

How did CCCCn1cnc2cc(NC(=O)c3cc(OC)c(OC)c(OC)c3)ccc21 do in these assays?
FUS suppressor: inactive; TDP-43 yeast inh: 18%; Abeta yeast res: inactive; ClpP mod: -1%

What do the screens show for `COc1cccc(-c2nnc(NC(=O)c3ccc(Cl)s3)o2)c1`?
FUS suppressor: inactive; Mm-Cpn inhibitor: 3%; aSyn rescue: inconclusive; TDP-43 yeast inh: 10µM*; Abeta yeast res: inconclusive; ClpP mod: 0%

Results for COc1ccccc1Cn1c(CNS(=O)(=O)c2ccccc2Cl)nc2cccnc21 ?
FUS suppressor: inactive; TDP-43 yeast inh: 22%; Abeta yeast res: inactive; ClpP mod: -9%

Results for COc1cccc(NC(=O)c2cnn(-c3ccccc3)c2C)c1 ?
FUS suppressor: inactive; Mm-Cpn inhibitor: 0%; aSyn rescue: 3%; TDP-43 yeast inh: 20µM*; Abeta yeast res: inactive; ClpP mod: 1%

What do the screens show for `Cc1cccc(NC(=O)C2CCCN(c3nnc(-n4cccc4)s3)C2)c1C` (centres undefined)?
FUS suppressor: inactive

How did COc1ccc2cc3cc(C(=O)NCc4ccc5c(c4)OCO5)oc3nc2c1 do in these assays?
FUS suppressor: inactive; Mm-Cpn inhibitor: -2%; aSyn rescue: 8%; TDP-43 yeast inh: 23%; Abeta yeast res: inactive; ClpP mod: 14µM*
